Reference: the supplement of paper PMC8728848
This is one part of a sample in which the strongest signals are shown more often than they occur.

Assays:
Assay in all cases: glycan array binding signal (z-score within array); higher = stronger binding
Conditions in all cases: glycan notation: IUPAC condensed, linker removed
[1] = biological target: Man(a1-3)[Man(a1-6)]Man(a1-6)[Man(a1-2)Man(a1-3)]Man(b1-4)GlcNAc(b1-4)GlcNAc
In short: (§1)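 Columns mapping to the same glycan were averaged after glycan names were converted to IUPAC-condensed notation. The data come from 3228 arrays in the Consortium for Functional Glycomics database, limited to those with an available protein sequence. Binding is reported as a within-array Z-score averaged across arrays of one protein sequence and across linkers.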

[2] = biological target: Man(a1-3)[Man(a1-6)]Man(b1-4)GlcNAc(b1-4)GlcNAc
In short: as §1

[3] = biological target: Neu5Ac(a2-3)Gal(b1-3)[Fuc(a1-4)]GlcNAc(b1-3)Gal(b1-3)[Fuc(a1-4)]GlcNAc
In short: as §1

[4] = biological target: Neu5Ac(a2-3)Gal(b1-4)GlcNAc(b1-6)[Gal(b1-3)]GalNAc
In short: as §1

[5] = biological target: Neu5Ac(a2-6)Gal(b1-4)GlcNAc(b1-2)Man(a1-3)[GlcNAc(b1-2)Man(b1-4)GlcNAc(b1-2)Man(a1-6)]Man(b1-4)GlcNAc(b1-4)GlcNAc
In short: as §1

[6] = biological target: Neu5Ac(a2-6)GlcNAc(b1-4)GlcNAc(b1-4)GlcNAc
In short: as §1

[7] = biological target: Neu5Ac(a2-8)Neu5Ac(a2-3)Gal(b1-3)GalNAc(b1-4)[Neu5Ac(a2-8)Neu5Ac(a2-3)]Gal(b1-4)Glc
In short: as §1

[8] = biological target: Neu5Ac(a2-8)Neu5Ac(a2-8)Neu5Ac(a2-3)Gal(b1-4)Glc
In short: as §1

[9] = biological target: Neu5Ac(a2-8)Neu5Ac(a2-8)Neu5Ac(a2-8)Neu5Ac(a2-3)[GalNAc(b1-4)]Gal(b1-4)Glc
In short: as §1

[10] = biological target: Neu5Ac(b2-6)GalNAc
In short: as §1

[11] = biological target: Neu5Gc(a2-3)Gal(b1-3)[Fuc(a1-4)]GlcNAc
In short: as §1

[12] = biological target: Neu5Gc(a2-3)Gal(b1-4)Glc
In short: as §1

[13] = biological target: Fuc(a1-2)Gal(b1-4)GlcNAc
In short: as §1

[14] = biological target: Fuc(a1-2)Gal(b1-4)[Fuc(a1-3)]GlcNAc(b1-2)Man(a1-3)[Fuc(a1-2)Gal(b1-4)[Fuc(a1-3)]GlcNAc(b1-2)Man(a1-6)]Man(b1-4)GlcNAc(b1-4)GlcNAc
In short: as §1

[15] = biological target: Fuc(a1-2)Gal(b1-4)[Fuc(a1-3)]GlcNAc(b1-3)Gal(b1-4)[Fuc(a1-3)]GlcNAc
In short: as §1

[16] = biological target: Fuc(a1-2)[Gal(a1-3)]Gal(b1-3)GlcNAc(b1-2)Man(a1-3)[Fuc(a1-2)[Gal(a1-3)]Gal(b1-3)GlcNAc(b1-2)Man(a1-6)]Man(b1-4)GlcNAc(b1-4)GlcNAc
In short: as §1

[17] = biological target: Fuc(a1-2)[Gal(a1-4)]Gal(b1-4)GlcNAc
In short: as §1

[18] = biological target: Fuc(a1-2)[GalNAc(a1-3)]Gal(b1-4)Glc
In short: as §1

[19] = biological target: Fuc(a1-2)[GalNAc(a1-4)]Gal(b1-4)GlcNAc
In short: as §1

[20] = biological target: Gal(a1-3)Gal(b1-3)GlcNAc
In short: as §1

[21] = biological target: Gal(a1-3)GalNAc
In short: as §1

[22] = biological target: Gal(b1-4)GlcNAc(b1-3)Gal(b1-4)GlcNAc(b1-3)Gal(b1-4)GlcNAc
In short: as §1

[23] = biological target: Gal6S(b1-4)GlcNAc6S
In short: as §1

[24] = biological target: GalNAc(a1-3)Gal
In short: as §1

[25] = biological target: GalNAc(b1-3)Gal
In short: as §1

[26] = biological target: GalNAc(b1-3)Gal(a1-4)Gal(b1-4)GlcNAc
In short: as §1

[27] = biological target: GalNAc(b1-3)Gal(a1-4)Gal(b1-4)GlcNAc(b1-3)Gal(b1-4)Glc
In short: as §1

[28] = biological target: GalNAc(b1-4)GlcNAc
In short: as §1

[29] = biological target: Glc(a1-6)Glc(a1-6)Glc
In short: as §1

[30] = biological target: GlcNAc(a1-4)Gal(b1-4)GlcNAc(b1-3)Gal(b1-4)[Fuc(a1-3)]GlcNAc(b1-3)Gal(b1-4)[Fuc(a1-3)]GlcNAc
In short: as §1

[31] = biological target: GlcNAc(b1-3)Gal(b1-4)GlcNAc(b1-3)Gal(b1-4)GlcNAc
In short: as §1

[32] = biological target: GlcNAc(b1-3)[GlcNAc(b1-6)]GlcNAc(b1-4)GlcNAc
In short: as §1

[33] = biological target: GlcNAc(b1-6)Gal(b1-4)GlcNAc
In short: as §1

[34] = biological target: Man(a1-2)Man(a1-3)Man
In short: as §1

[35] = biological target: Neu5Ac(a2-3)Gal(b1-3)GalNAc(b1-3)Gal(a1-4)Gal(b1-4)Glc
In short: as §1

[36] = biological target: Neu5Ac(a2-3)Gal(b1-4)Glc
In short: as §1

[37] = biological target: Neu5Ac(a2-3)Gal(b1-4)GlcNAc(b1-2)Man(a1-3)[GlcNAc(b1-2)Man(b1-4)GlcNAc(b1-2)Man(a1-6)]Man(b1-4)GlcNAc(b1-4)GlcNAc
In short: as §1

[38] = biological target: Neu5Ac(a2-3)Gal(b1-4)GlcNAc(b1-3)Gal(b1-4)[Fuc(a1-3)]GlcNAc
In short: as §1

[39] = biological target: Neu5Ac(a2-6)Gal(b1-4)GlcNAc(b1-2)Man(a1-3)[GlcNAc(b1-2)Man(a1-6)]Man(b1-4)GlcNAc(b1-4)GlcNAc
In short: as §1

[40] = biological target: Neu5Ac(a2-8)Neu5Ac
In short: as §1

[41] = biological target: Neu5Ac(b2-6)Gal(b1-4)GlcNAc
In short: as §1

[42] = biological target: Neu5Gc(a2-3)Gal(b1-4)GlcNAc
In short: as §1

B1: Gz-CVNH (Gibberella zeae) (protein)
chain: MGSSHHHHHHSSGLVPRGSHMGNFHESSNNIWLEDGHILHAECGNGEGDYVESTLDLDYYIGNDDGSFSWGGENFSGSASNITLDIEGDDNIPVLRAELNPMDGDPVEANVNLSERIGNDCGTLIFLA
glycan array binding signal (z-score) [1]: 1.34 | glycan array binding signal (z-score) [2]: -0.119 | glycan array binding signal (z-score) [3]: -0.074 | glycan array binding signal (z-score) [4]: -0.115 | glycan array binding signal (z-score) [5]: -0.09 | glycan array binding signal (z-score) [6]: -0.14 | glycan array binding signal (z-score) [7]: -0.156 | glycan array binding signal (z-score) [8]: -0.128 | glycan array binding signal (z-score) [9]: -0.142 | glycan array binding signal (z-score) [10]: -0.108 | glycan array binding signal (z-score) [11]: -0.134 | glycan array binding signal (z-score) [12]: -0.113

B2: SSA (Sclerotinia sclerotiorum), A7XUK7 (protein)
chain: MGFKGVGTYEIVPYQAPSLNLNAWEGKLEPGAVVRTYTRGDKPSDNAKWQVALVAGSGDSAEYLIINVHSGYFLTATKENHIVSTPQISPTDPSARWTIKPATTHQYEVFTINNKVSELGQLTVKDYSTHSGADVLSASAKTADNQKWYFDAK
glycan array binding signal (z-score) [13]: -0.112 | glycan array binding signal (z-score) [14]: -0.173 | glycan array binding signal (z-score) [15]: -0.407 | glycan array binding signal (z-score) [16]: -0.312 | glycan array binding signal (z-score) [17]: -0.198 | glycan array binding signal (z-score) [18]: -0.1 | glycan array binding signal (z-score) [19]: 3.68 | glycan array binding signal (z-score) [20]: -0.253 | glycan array binding signal (z-score) [21]: 0.053 | glycan array binding signal (z-score) [22]: -0.142 | glycan array binding signal (z-score) [23]: 0.403 | glycan array binding signal (z-score) [24]: 6.1 | glycan array binding signal (z-score) [25]: 3 | glycan array binding signal (z-score) [26]: 4.61 | glycan array binding signal (z-score) [27]: 6.97 | glycan array binding signal (z-score) [28]: 5.32 | glycan array binding signal (z-score) [29]: -0.343 | glycan array binding signal (z-score) [30]: 0.158 | glycan array binding signal (z-score) [31]: -0.207 | glycan array binding signal (z-score) [32]: -0.467 | glycan array binding signal (z-score) [33]: -0.344 | glycan array binding signal (z-score) [34]: -0.3 | glycan array binding signal (z-score) [35]: -0.295 | glycan array binding signal (z-score) [36]: -0.186 | glycan array binding signal (z-score) [37]: -0.291 | glycan array binding signal (z-score) [38]: -0.158 | glycan array binding signal (z-score) [39]: -0.226 | glycan array binding signal (z-score) [40]: -0.215 | glycan array binding signal (z-score) [41]: -0.415 | glycan array binding signal (z-score) [42]: -0.366
